Bioassay records from PubChem BioAssay.
D2 ag-1 – human D2 receptor agonism in beta-arrestin assay; P14416; activation, % (no concentration beside the values); AID 624465; hit rate 0.084% among 360,000; DiscoveRx PathHunter D2 beta-arrestin, luminescence, 90 min; 100% = 57 uM dopamine signal; in the data active means activation above about 40%
Target sequence (P14416 whole entry, looked up): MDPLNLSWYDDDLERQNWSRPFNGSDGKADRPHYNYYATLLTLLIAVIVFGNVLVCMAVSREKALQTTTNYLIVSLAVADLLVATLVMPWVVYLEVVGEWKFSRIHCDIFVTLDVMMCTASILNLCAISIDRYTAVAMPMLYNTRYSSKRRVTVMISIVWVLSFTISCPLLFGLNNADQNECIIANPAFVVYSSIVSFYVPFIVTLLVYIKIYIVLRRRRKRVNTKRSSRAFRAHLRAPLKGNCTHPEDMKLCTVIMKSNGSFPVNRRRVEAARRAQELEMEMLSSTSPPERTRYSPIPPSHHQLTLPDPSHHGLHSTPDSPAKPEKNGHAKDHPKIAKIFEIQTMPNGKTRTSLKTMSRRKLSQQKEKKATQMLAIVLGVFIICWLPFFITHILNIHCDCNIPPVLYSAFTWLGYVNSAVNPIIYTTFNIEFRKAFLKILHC
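Agonist mode: compounds alone added to overnight-plated D2 PathHunter cells for 90 min at 37 C, with 57 uM final dopamine (EC100) defining full response. Beta-arrestin recruitment detected by chemiluminescent reagent, read after 1 h at ambient temperature.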
D2 PAM-1 – potentiates the human D2 dopamine receptor allosterically | DiscoveRx D2 beta-arrestin cells, luminescence, 90 min; 100% = 57 uM dopamine signal | potentiation, % (no concentration beside the values) | hit rate 0.23% among 360,000 | AID 624464; in the data active means potentiation above about 50%
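PathHunter beta-arrestin assay in DiscoveRx D2 cells. Compounds were added with an EC20 of dopamine (50 nM final) for 90 min at 37 deg C. Luminescence was read 1 h after detection reagent, with 57 uM dopamine as the EC100 control.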
D2 PAM-2 – positive allosteric modulators of human D2 dopamine receptor; AID 485347; P14416; potentiation, % at 10 µM; hit rate 0.34% among 340,000; HEK293 T-REx D2, calcium flux, EC20 dopamine potentiation;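 active means potentiation over 3 SD above the plate norm, cut at about 30% in these data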; further: 0% is about no effect
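Tetracycline-induced HEK293 T-REx cells force-coupled to calcium signalling expressed D2; compounds were pin-added after a 10 s baseline, read kinetically 180 s, then an EC20 dopamine challenge followed with a further 180 s calcium read.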
D2 ag-2 – activates the human D2 dopamine receptor | hit rate 0.53% among 340,000 | activation, % at 2 µM | P14416 | HEK293 T-REx D2 cells, calcium flux agonist mode;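 active means activation over 3 SD above normal in the single-dose calcium agonist read, cut at about 30% in these data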; further: 0% is about no effect
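Tetracycline-induced HEK293 T-REx cells with force-coupled D2 receptor, plated overnight at 30 C, loaded with no-wash calcium dye. After a 10 s baseline, compound was pin-added and calcium flux read kinetically for 180 s; calcium rises flagged agonists.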
D2 antag – antagonists of human D2 dopamine receptor. P14416. inhibition, % at 10 µM. AID 485344. hit rate 2% among 340,000. HEK293 TREx D2 cells, calcium flux, dopamine EC80; in the data active means inhibition above about 30%; inactive means below that, where a call was filed; further: 0% is about no effect
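Overnight-induced (tetracycline, 30 C) HEK293 T-REx cells carrying force-coupled D2 receive a no-wash calcium dye, then compound, then EC80 dopamine at 180 s; signals are read kinetically throughout.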
Numbers without * were called inactive; ? = inconclusive; / = no result shown; ! = not active in a repeat. Only some compounds are listed: those with a hit (about 2.4% of all), similar ones and a draw of the others.

SMILES | D2 ag-1 | D2 PAM-1 | D2 PAM-2 | D2 ag-2 | D2 antag
CCOC(=O)N1CCC(NCCNC(=O)c2cccc(F)c2)CC1 | -2 | -21 | -24 | 6 | 60*
Cc1cccc(Cn2nnc3c2C(=O)c2ccccc2C3=O)c1 | 7 | 71* | 22 | 1 | -16
COc1ccccc1/C=C/C(=O)NCCC1=CCCCC1 | -5 | -15 | -24 | -1 | 35*
Cc1ccc(C(=O)COC(=O)c2cccc(NC(=O)c3ccc(Cl)cc3Cl)c2)cc1 | / | / | -6 | 3 | /
O=C(CCC(=O)Nc1ccc(Br)cc1)N/N=C/c1ccc(O)cc1 | -4 | -23 | -23 | -1 | 33*
COc1ccc(C(=O)Nc2nnc(S(=O)(=O)N3CCCc4ccccc43)s2)cc1 | / | / | / | 3 | /
CCN(CC(=O)Nc1cc(Cl)ccc1C)C(=O)Cc1sc(C)nc1-c1ccc(F)cc1 | -5 | -2 | -42 | 0 | 75*
COc1cccc(C(=O)Nc2cccc(OCc3cc(=O)n4cccc(C)c4n3)c2)c1 | / | / | -10 | -1 | /
COC(=O)c1ccccc1-n1c(CCC(=O)O)ccc1-c1ccc(F)cc1 | 9 | 56* | 0 | 0 | 3
c1ccc(CN2CCC(Nc3nc(-c4cccnc4)nc4ccccc34)CC2)cc1 | -5 | -47 | -22 | 0 | 49*
Cc1cc(C)c[n+](-c2nc3ccccc3nc2C(=C=[N-])C#N)c1 | -2 | -2 | -2 | 1 | 34*!
O=C(NCc1ccccc1)Nc1cccn(Cc2ccccc2Cl)c1=O | -3 | -4 | -7 | -2 | 33*
Nc1nc(SCC(=O)Nc2ccc(Cl)cc2)[nH]c(=O)c1-c1ccccc1 | -2 | -29 | -22 | -1 | 36*
N#Cc1ccccc1NC(=O)COC(=O)COc1ccccc1[N+](=O)[O-] | 0 | -1 | 4 | 0 | -17
O=C(NC1CCN(Cc2ccccc2)CC1)C1CCN(S(=O)(=O)c2ccc(Cl)cc2)CC1 | -6 | -17 | -14 | 1 | 33*
COc1cc(NC(=O)N2CCC3(CC2)Nc2ccccc2-n2cccc23)cc(OC)c1OC | / | / | 5 | 1 | /
COc1ccc(C)cc1NC(=O)NCCC1=CCCCC1 | -3 | -22 | -30 | -1 | 86*
Cc1ccc(C(=O)O/N=C(\N)c2cccc([N+](=O)[O-])c2)cc1 | ? | 60* | 0 | 1 | -5
CCOCCCNS(=O)(=O)c1ccc2c(c1)OCCO2 | 0 | -3 | -1 | 0 | -1
COCCCN1CCN(C2Cc3ccccc3Sc3ccc(Cl)cc32)CC1 (configuration not stated) | -3 | -42 | -28 | 1 | 107*
Cc1ccc(S(=O)(=O)Nc2ccc3c(c2)nc(CCN2CCCC2)n3C)cc1 | -2 | -28 | -5 | -1 | 39*
COc1ccc(C2N(S(=O)(=O)c3ccc(C)cc3)CCN2S(=O)(=O)c2ccc(C)cc2)cc1 | 0 | -13 | -4 | 1 | 36*
O=C(Nc1ccc(Cl)cc1)c1ccc2c(c1)N(Cc1ccccc1)C(=O)c1ccccc1S2(=O)=O | / | / | 12 | -1 | /
COc1ccc(/C=C/CN2CCC(C(=O)NC(c3ccc(F)cc3)c3ccc4ccccc4n3)CC2)cc1 (configuration not stated) | -4 | -13 | / | / | /
CC(Nc1oc(-c2ccc(COc3ccccc3)o2)nc1C#N)c1ccccc1 (configuration not stated) | / | / | 12 | 0 | /
SMILES | D2 ag-1 | D2 PAM-1 | D2 PAM-2 | D2 ag-2 | D2 antag
CCN(CC)c1ccc2cc(C(=O)NCc3ccc(F)cc3)c(=N)oc2c1 | / | / | -9 | 46* | 2
COc1cc(C(=O)NC23CC4CC(CC(C4)C2)C3)cc(OC)c1OC | -6 | -7 | -9 | 0 | 10
Cc1ccc(CCNC(=O)CSCc2nc(-c3ccc(C)cc3)oc2C)cc1 | / | / | 3 | 0 | /
COc1cccc(NC(=O)Cn2c(=O)n(C)c(=O)c3sc4c(c32)COC(C)(C)C4)c1 | -1 | -5 | -11 | 0 | 43*
CCOc1ccc(CCn2c(-c3ccco3)nc3ccccc3c2=O)cc1OCC | -2 | 1 | -23 | 0 | 36*
CC1CCN(Cc2c(C(=O)N/N=C/c3cccc(Cl)c3)nnn2-c2nonc2N)CC1 | 1 | -13 | 38* | 0 | -8
O=C(Nc1cccc2ccccc12)N(CCO)C1CCS(=O)(=O)C1 (configuration not stated) | -1 | 2 | 8 | 1 | 24
O=C(Nc1ccc(S(=O)(=O)Nc2ncccn2)cc1)c1cccc(S(=O)(=O)N2CCOCC2)c1 | -5 | -10 | 0 | 2 | -15
COc1cc(/C=N\NC(=O)c2ccc(C)nc2)ccc1OC(=O)c1ccc2c(c1)OCO2 | -6 | -5 | / | -1 | -19
COc1ccc(-c2[nH]ncc2/C=N/NC(=O)c2ccc(Br)cc2)c(OC)c1 | -7 | -10 | -27 | -1 | 48*
Cc1ccc(C(=O)c2cn(Cc3ccc(Cl)cc3)c3nc(C)ccc3c2=O)cc1 | / | / | 9 | 1 | /
CC1(C(=O)O)CCC(C(=O)Nc2ccc(OC(F)(F)Cl)cc2)C1(C)C (configuration not stated) | 2 | -8 | -5 | 1 | 43*
COc1ccc(C(C#N)(CCC#N)CCC#N)cc1OC | -2 | -20 | -24 | 2 | 80*
Cc1nn(CC(=O)NCCCc2ccccc2)c(=O)c2cc3occc3n12 | 3 | -7 | -12 | 0 | 32*
O=C(O)c1ccc(N/N=C/c2ccc(-c3cccc(Cl)c3)o2)cc1 | 12 | 3 | / | / | /
CCN(c1ccccc1)c1ncnc2c1cnn2-c1ccc(C)cc1C | / | / | / | 1 | /
COc1ccc(Cl)cc1NC(=O)CSc1nnc(COc2ccccc2)n1C | 1 | -22 | -30 | -1 | 43*
CCc1ccccc1NC(=O)CN(c1cc(C(F)(F)F)ccc1Cl)S(=O)(=O)c1ccccc1 | / | / | -15 | 2 | /
O=C(CCC1CCCCC1)Nc1nccs1 | 0 | -14 | -5 | 0 | 43*
CCCNC(=O)c1cc(C2CCCCN2C(=O)OCC(C)C)on1 (configuration not stated) | -6 | -6 | / | / | /
O=C(CBr)c1ccc([N+](=O)[O-])c(CS(=O)(=O)c2ccc(Cl)cc2)c1 | 54* | -37 | -2 | 5 | 6
